Shown are actives, neighbours in structure and some others; about 2.7% of the full set was active somewhere.
gsp antag: gsp mutant antagonism. gsp-mutant cells, cAMP HTRF, 30 min. Potency, µM (top dose mostly 76.9 µM), for inactives: top-dose activity change, negative = inhibition, usual class: inhibitors. hit rate 0.4% among 340,000. AID 624288; calls by dose curve; cell line not stated here;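 further: intracellular cAMP measured with PDE inhibitor Ro 20-1724 present during compound exposure; potency means the concentration at half of the fitted maximal effect; on the % scale 0 is the no-effect control and ±100 the full control effect; nearly all actives have a fitted effect of over 65% in size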
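Measurement of cellular cAMP by homogeneous time-resolved fluorescence following a 30 min compound exposure at 37C. The PDE inhibitor […] was present throughout; the assay buffer was DPBS with 0.05% BSA and 0.005% Tween 20.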
pAkt inh: inhibitors of Akt phosphorylation | hit rate 0.32% among 360,000 | AID 651550 | Neuro2A IGF-stimulated pAkt S473 HTRF, 20 min; stronger effect = lower value | activity change, % for hits at 50 µM; in the data active means activity change below about -80%; inconclusive means mostly about -51% to -80%; further: on the % scale 0 is the no-effect control and ±100 the full control effect
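Single-point screen (50 µM final compound) in Neuro2A cells stimulated 20 min with 6 nM IGF at 37 deg C. After lysis, Ser473-phosphorylated Akt read by HTRF (ex 330 nm, em 615/665 nm) as the 665/615 ratio.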
RXFP1 agonist: agonists of human relaxin receptor RXFP1; hit rate 0.3% among 370,000; HEK293T-RXFP1 cAMP TR-FRET, 30 min; response scale: percent of porcine relaxin response, buffer zero; Potency, µM (doses to about 57.5 µM), without a hit: top-dose activation, usual class: activators; active means well fitted activation curve with a large enough effect; inconclusive means small, poorly fitted or top-dose-only effect; further: potency means the concentration at half of the fitted maximal effect; on the % scale 0 is the no-effect control and ±100 the full control effect; nearly all actives have a fitted effect of over 60% in size
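cAMP rise read by TR-FRET after 30 min, 37C compound exposure (up to 58 uM) in RXFP1-transfected HEK293 cells with Ro 20174 present. EC50 from Hill-equation fits, with 29 nM porcine relaxin as 100% and buffer as basal.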
gsp ag: activates gsp, the McCune-Albright syndrome mutation | Potency, µM (highest dose often 76.9 µM), without a hit: at the top dose activation (cAMP increase), most hits filed as activators | AID 624287 | gsp mutant cells, cAMP HTRF, 30 min | hit rate 0.13% among 340,000; active means well fitted activation curve with a large enough effect; inconclusive means small, poorly fitted or top-dose-only effect, or another doubt; inactive means no such curve, though single readings can be large or run the other way; cell line not stated here;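 further: phosphodiesterase inhibitor Ro 20-1724 added with compounds to block cAMP breakdown; potency means the concentration at half of the fitted maximal effect; nearly all actives have a fitted effect of over 60% in size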
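Cells in DMEM/10% FBS with G418 were pretreated with compounds in DMSO plus […] (300 uM stock) for 30 min at 37C. cAMP was measured by HTRF (cAMP-d2 plus anti-cAMP antibody-K) after 30 min at room temperature.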
ClpP mod: qHTS Assay for Activators of ClpP | ATP-dependent Clp protease proteolytic subunit (Bacillus subtilis (strain 168)), P80244 | purified B. subtilis ClpP, FRET peptide cleavage, 20 min | Potency, µM (highest dose often 57.5 µM), inactives show at the top dose activity change, negative = active | hit rate 1.9% among 340,000 | AID 651965, 2013; active means well fitted falling curve with a large enough effect; inconclusive means small, poorly fitted or top-dose-only effect; inactive means no such curve, though single readings can be large or run the other way; further: potency means the concentration at half of the fitted maximal effect; the source files actives as falling curves though it sought activators and does not explain the sign; nearly all actives have a fitted effect of over 65% in size
Target sequence (P80244 whole entry, looked up): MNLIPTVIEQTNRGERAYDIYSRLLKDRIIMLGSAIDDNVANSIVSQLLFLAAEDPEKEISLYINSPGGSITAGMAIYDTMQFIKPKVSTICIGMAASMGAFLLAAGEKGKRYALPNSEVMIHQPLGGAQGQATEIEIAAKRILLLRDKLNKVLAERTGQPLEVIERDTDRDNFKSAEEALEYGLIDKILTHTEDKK
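ClpP 10 microg/mL final, pH 8 Tris/KCl buffer with BSA, glycerol, Tween-20; compound pinned in; FRET-FV substrate; RT 20 min; Ex320/Em430; ΔFRET vs ADEP 5.8 microM, DMSO, no enzyme.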
RXFP1 antag: antagonists of human relaxin receptor RXFP1; Q9HBX9; hit rate 0.59% among 350,000; AID 1259400; activity change, negative = inhibition, % at 57.5 µM; HEK293-RXFP1, relaxin-stimulated cAMP HTRF, 30 min; stronger effect = lower value;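 active means activity change of -60% or lower, but not beyond a set lower limit; inconclusive means change between -60% and -40%, or beyond the set limit; inactive means change above -40%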; further: on the % scale 0 is the no-effect control and ±100 the full control effect
Numbers without * were called inactive; i = inactive; ? = inconclusive; · = not tested or not shown; [ ] = another dose, or the depositor's remark.

SMILES | gsp antag | pAkt inh | RXFP1 agonist | gsp ag | ClpP mod | RXFP1 antag
COc1cc2c(cc1OC)C(c1cc3ccc(C)cc3[nH]c1=O)N(C(=O)c1ccco1)CC2 (stereo not given) | -2% | i | 2% | 11% | · | -19
Cc1ccccc1CN1c2ccccc2-c2nc(SCC(=O)NCc3ccccc3)ncc2S1(=O)=O | · | · | ? | · | 32µM* | 1
CN(C)c1ccc(/C=C2\C(=O)/C(=C\c3ccc(N(C)C)cc3)c3ccccc32)cc1 | · | · | · | · | 0% | ·
COC(=O)C(C)Sc1ccc2nnc(-c3ccccc3)n2n1 (stereo not given) | 1% | i | 25µM* | 10µM* | ? | 0
O=C(c1ccncc1)c1ccc(N2CCN(C3CC(=O)N(Cc4cccs4)C3=O)CC2)cc1 (stereo not given) | 35µM* | i | 3% | -6% | 1% | -8
CC(=O)Nc1ccc(Br)c2ccccc12 | 12% | i | 28µM* | 28µM* | · | 4
CN(c1ccccc1)S(=O)(=O)c1cccc(NC(=O)c2cccc(C#N)c2)c1 | -28% | i | -1% | 16% | -3% | -10
COc1ccc(N2CCN(c3ccc(NC(=O)C4CCCCC4)cc3C#N)CC2)cc1 | 4% | i | 12% | 2% | 28µM* | -21
Cc1ccc(CCNC(=O)Cn2c(-c3cccs3)cc3ccccc32)cc1 | · | · | 2% | · | -11% | -10
Cc1ccc(S(=O)(=O)Cn2nnnc2C(c2ccccc2)N2CCN(c3ncccn3)CC2)cc1 (stereo not given) | 0% | i | 2% | 1% | -13% | -18
COc1ccc(NC(=O)CSc2nnnn2C2CCCCC2)cc1 | 5% | i | -2% | -28% | · | -78*
Cc1ccc(CNC(=O)C2CCCN(c3nn4cc(-c5ccc(C)cc5)nc4s3)C2)cc1 (stereo not given) | · | · | 2% | · | 0% | -25
CCOC(=O)Cc1c(C)c2c(C)nn(-c3ccccc3)c2oc1=O | -11% | -103%* | 2% | 0% | 35µM* | 2
Cc1cc(COc2ccccc2OCCN2CCN(C)CC2)no1 | -1% | -104%* | 0% | -30% | -1% | -9
CCOC(=O)c1c(-c2ccccc2)csc1NC(=O)c1nn(CC)cc1Br | -9% | i | 4% | -42% | 32µM* | -12
O=C(Nc1nc(-c2ccccc2)cs1)c1cccnc1 | -2% | i | 1% | 6% | -1% | -14
Cc1cc(=O)[nH]c2n[nH]c(-c3ccccc3)c12 | -5% | i | 1% | 7% | 25µM* | 5
CCn1c(SCC(=O)Nc2nc3ccccc3s2)nnc1-c1ccc(Br)cc1 | 18% | -89%* | ? | 13% | -2% | -1
O=C(N/N=C/c1cn(-c2ccccc2)nc1-c1cc2ccccc2o1)c1ccccc1Br | -14% | i | 1% | 1%[15.4 µM] | 1% | -10
CCCOc1cccc(-c2nnc(NC(=O)c3ccco3)s2)c1 | 2% | i | 12% | 21% | -13% | -5
COc1cc(C2Nc3ccccc3C(=O)N2c2ccccc2)ccc1O (stereo not given) | 5% | i | -1% | -58% | ? | -23
Cc1ccc(S(=O)(=O)N2CCN(c3nc(-n4cncn4)nc4ccccc34)CC2)cc1 | · | · | · | · | 4% | ·
Cc1nn(-c2ccccc2)c2c1N(CC(=O)N1CCN(c3ccccc3F)CC1)C(=O)CS2 | · | · | -1% | · | -1% | ·
CCOC(=O)c1nc2sc3c(c2c(=O)n1C(C)C(=O)OCC)CCCC3 (stereo not given) | -23% | i | 5% | -10%[15.4 µM] | · | -61*
CN(Cc1ccccc1)c1nccn2ccnc12 | · | i | · | · | -5% | ·
SMILES | gsp antag | pAkt inh | RXFP1 agonist | gsp ag | ClpP mod | RXFP1 antag
Cc1cc(C)n2nc(C(=O)Nc3ccc4c(c3)OCCO4)nc2n1 | -4% | i | 14µM* | ? | -3% | 16
C/C(=N\NC(N)=O)c1ccccc1 | · | i | 2% | -10%[15.4 µM] | · | -5
COC(=O)c1sc(-c2ccccc2)cc1NC(=O)Nc1ccccc1Cl | · | · | -2% | · | 7% | ?
O=C(Nc1ccc(Br)c2ccccc12)c1ccc2ccccc2c1O | ? | i | ? | ? | ? | 1
CCc1ccc(NC(=O)CN(c2ccc(OC)cc2)S(=O)(=O)c2c(C)nn(C)c2C)cc1 | -19% | i | -1% | ? | 1% | -113*
CCn1c(=O)n(CC)c2cc(S(=O)(=O)Nc3ccccc3C)c(C)cc21 | -5% | -89%* | -1% | -48% | -1% | 14
COc1ccc(NC(=O)c2ccc(Cl)nc2)cc1S(=O)(=O)N1CCCCC1 | 32µM* | i | 0% | -1%[15.4 µM] | · | 9
Cc1nc2c(C(=O)N3CCN(C)CC3)cnn2c(C)c1Cc1ccc(Cl)cc1 | 7% | i | 0% | 16% | 25µM* | -3
O=C(C1CCC1)N1CCN(c2ccnc3cc(Cl)ccc23)CC1 | -20% | i | 0% | 4% | -2% | -5
CCN(CC)CCNC(=O)c1c(C)n(-c2ccccc2)c2cc(Br)c(OC)cc12 | 15% | i | -2% | 25% | -1% | -78*
CCn1nc(C(=O)Nc2ccc3nc(C)sc3c2)c2ccccc2c1=O | 0% | i | -3% | 6% | 20µM* | -11
CCOC(=O)N1CCN(C(=O)CSc2ccc3nnc(CCNC(=O)c4ccc(OC)cc4)n3n2)CC1 | 10% | i | 20% | 42% | · | -3
COc1ccc(-c2csc(N3CCN(C(=O)c4ccco4)CC3)n2)cc1 | 50µM* | i | 1% | -97% | 0% | -6
Cc1ccc(-c2nc(C#N)c(NCc3ccco3)o2)cc1 | 8% | i | 1% | 17% | 20µM* | -9
O=C(Oc1ccc(N2C(=O)CCC2=O)cc1)c1ccccc1Cl | 1% | i | 1% | 16% | -2% | ·
O=C(NC1CC1)C1CCN(S(=O)(=O)c2cc([N+](=O)[O-])ccc2Cl)CC1 | -12% | i | 3% | -28% | -1% | 2
COc1ccccc1C1c2ccc3ccccc3c2Oc2ncn(CCCO)c(=N)c21 (stereo not given) | 14% | i | -2% | 9% | · | -3
CCOC(=O)C1=C(C)N(C)C(=S)NC1c1c(OCC)ccc2ccccc12 (stereo not given) | 2% | i | 1% | 15%[15.4 µM] | 1% | 22
CCC1CCCCN1CCCn1c(=S)[nH]c2ccccc2c1=O (stereo not given) | 9% | i | 5% | -27% | 20µM* | -21
Cc1ccc2nc(-c3ccc(NC(=O)c4ccc(S(C)(=O)=O)cc4)cc3)sc2c1 | · | · | 1% | · | -11% | 7

Compound activity as filed in PubChem.
